In PubChem BioAssay:
Active and inactive are the calls of the source. Unless noted, no rule for the calls is given here.

Tests used:
[1] = compound effects on lung adenocarcinoma cell viability – A549, calcein-AM fluorescence, 48 h, basal, profiling panel (AID 1162); details: higher = more signal; also: test concentration not given here
[2] = compound effects on differentiated 3T3-L1 adipocyte viability – cell-based, 3T3-L1 adipocytes, calcein-AM fluorescence, 48 h, basal, profiling panel (AID 1163); details: 3T3-L1 adipocytes viability, higher = more signal; also: test concentration not given here
[3] = compound effects on hepatocellular carcinoma cell viability – HepG2, calcein-AM fluorescence, 48 h, basal, profiling panel (AID 1164); details: higher = more signal; also: test concentration not given here
[4] = compound effects on multiple myeloma cell viability – MM1S, calcein-AM fluorescence, 48 h, basal, profiling panel (AID 1165); details: higher = more signal;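 also: viability of MM1S multiple myeloma cells under basal unstimulated conditions; test concentration not given here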
[5] = calcein-AM signal in unstimulated myeloma cells – cell-based, calcein-AM fluorescence, 48 h, PK04 Diversity Set, profiling panel (AID 1166); details: RPMI8226 myeloma viability, higher = more signal;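 also: cells grown under basal conditions without added stimulus; test concentration not given here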
[6] = JC-1 mitochondrial signal, unstimulated HepG2 cells – cell-based, JC-1 fluorescence, 24 h, 100 nL compound, profiling panel (AID 1167); details: HepG2 mitochondrial potential, higher = more signal; also: test concentration not given here
[7] = JC-1 mitochondrial signal, unstimulated adipocytes – cell-based, JC-1 fluorescence, 3T3-L1 adipocytes, 24 h, 100 nL compound, profiling panel (AID 1168); details: JC-1 mitochondrial fluorescence, higher = more signal, called active from +8 up or from −8 down; also: test concentration not given here
[8] = JC-1 mitochondrial signal, unstimulated myeloma cells – cell-based, JC-1 fluorescence, RPMI8226, 24 h, 100 nL compound, profiling panel (AID 1169); details: JC-1 mitochondrial potential fluorescence, higher = more signal; also: test concentration not given here
[9] = JC-1 mitochondrial signal, unstimulated MM1S myeloma – cell-based, JC-1 fluorescence, 24 h, 100 nL compound, profiling panel (AID 1170); details: MM1S mitochondrial potential, higher = more signal; also: test concentration not given here
[10] = resazurin metabolic signal in A549 cells – cell-based, resazurin fluorescence, 24 h, PK04 Diversity Set, profiling panel (AID 1171); details: A549 viability, higher = more signal, called active from +8 up or from −8 down; also: test concentration not given here
[11] = resazurin metabolic signal in HepG2 cells – cell-based, resazurin fluorescence, 24 h, PK04 Diversity Set, profiling panel (AID 1172); details: HepG2 viability, higher = more signal; also: test concentration not given here
[12] = budding yeast growth changes without added modifier – OD600, strain BY4716, 24 h, basal condition, primary screen (AID 1173); details: S. cerevisiae BY4716 growth, OD600, 24 h; higher = more signal, called active from +8 up or from −8 down
[13] = viability profiling in MM1S myeloma cells – cell-based, resazurin fluorescence, basal, 24 h, PK04 Diversity Set, profiling panel (AID 1174); details: higher = more signal, called active from +8 up or from −8 down; also: test concentration not given here
[14] = molecular target: Dihydroorotate dehydrogenase (quinone), mitochondrial (Plasmodium falciparum (isolate 3D7)) (UniProt Q08210); assay: inhibition of P. falciparum DHODH – biochemical, C-terminal His tag, absorbance 600 nm, primary screen (AID 1175); details: PfDHODH enzyme, DCIP absorbance 600 nm; higher = more signal, called active from +8 up or from −8 down;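 also: recombinant parasite enzyme with a five histidine tag at its C terminus; test concentration not given here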
[15] = inhibition of PAO1 biofilm formation – strain PAO1, LB-PBS medium, absorbance 600 nm, primary screen (AID 1176); also: test concentration not given here; details: P. aeruginosa PAO1 growth/biofilm, A600, 12 h; higher = more signal
[16] = growth modulation of vineyard yeast isolate – strain RM11-1a, OD600, basal, 24 h, primary screen (AID 1177);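 also: cultures grown under basal conditions with no added stressor; test concentration not given here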; details: S. cerevisiae RM11-1a growth, OD600, 24 h; higher = more signal, called active from +8 up or from −8 down
[17] = growth of efflux-deficient E. coli DRC39 – strain DRC39, OD650, 24 h, E. coli filamentation inducers, primary screen (AID 1178);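 also: growth measured as culture turbidity by optical density at 650 nm; test concentration not given here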; details: E. coli DRC39 acrAB, higher = more signal, called active from +8 up or from −8 down
[18] = growth of efflux-deficient E. coli DRC39 – strain DRC39, OD650, 48 h, E. coli filamentation inducers, primary screen (AID 1179);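 also: screen aims at cell division blockers that make cells filament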; details: E. coli DRC39 delta-acrAB growth, higher = more signal, called active from +8 up or from −8 down
[19] = viability profiling in RPMI8226 myeloma cells – cell-based, resazurin fluorescence, basal, 24 h, PK04 Diversity Set, profiling panel (AID 1180); details: higher = more signal;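 also: RPMI8826 multiple myeloma cell line at 5000 cells per well; test concentration not given here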
[20] = molecular target: E3 ubiquitin-protein ligase XIAP (Homo sapiens) (UniProt P98170); assay: small molecules binding XIAP protein – biophysical, small-molecule microarray, fluorescence 635 nm, primary screen (AID 1181); details: higher = more signal;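 also: score merges 667 nm emission and signal to noise over triplicate slides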
Chain of E3 ubiquitin-protein ligase XIAP (Homo sapiens) (P98170 whole entry, looked up): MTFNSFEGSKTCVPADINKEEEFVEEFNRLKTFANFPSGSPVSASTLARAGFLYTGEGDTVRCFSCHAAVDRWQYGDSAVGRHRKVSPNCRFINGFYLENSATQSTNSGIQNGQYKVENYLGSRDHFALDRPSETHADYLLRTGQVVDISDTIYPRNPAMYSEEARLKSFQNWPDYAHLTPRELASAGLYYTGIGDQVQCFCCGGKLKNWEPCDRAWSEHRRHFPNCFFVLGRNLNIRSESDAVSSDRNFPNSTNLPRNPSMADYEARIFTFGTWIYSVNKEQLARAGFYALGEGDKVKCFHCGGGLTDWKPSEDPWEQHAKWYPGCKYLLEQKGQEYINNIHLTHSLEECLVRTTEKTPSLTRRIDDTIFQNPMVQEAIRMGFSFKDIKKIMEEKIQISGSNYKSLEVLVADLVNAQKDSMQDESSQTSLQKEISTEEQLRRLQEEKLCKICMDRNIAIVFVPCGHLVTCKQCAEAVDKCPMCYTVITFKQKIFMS

Chain of Dihydroorotate dehydrogenase (quinone), mitochondrial (Plasmodium falciparum (isolate 3D7)) (Q08210 whole entry, looked up): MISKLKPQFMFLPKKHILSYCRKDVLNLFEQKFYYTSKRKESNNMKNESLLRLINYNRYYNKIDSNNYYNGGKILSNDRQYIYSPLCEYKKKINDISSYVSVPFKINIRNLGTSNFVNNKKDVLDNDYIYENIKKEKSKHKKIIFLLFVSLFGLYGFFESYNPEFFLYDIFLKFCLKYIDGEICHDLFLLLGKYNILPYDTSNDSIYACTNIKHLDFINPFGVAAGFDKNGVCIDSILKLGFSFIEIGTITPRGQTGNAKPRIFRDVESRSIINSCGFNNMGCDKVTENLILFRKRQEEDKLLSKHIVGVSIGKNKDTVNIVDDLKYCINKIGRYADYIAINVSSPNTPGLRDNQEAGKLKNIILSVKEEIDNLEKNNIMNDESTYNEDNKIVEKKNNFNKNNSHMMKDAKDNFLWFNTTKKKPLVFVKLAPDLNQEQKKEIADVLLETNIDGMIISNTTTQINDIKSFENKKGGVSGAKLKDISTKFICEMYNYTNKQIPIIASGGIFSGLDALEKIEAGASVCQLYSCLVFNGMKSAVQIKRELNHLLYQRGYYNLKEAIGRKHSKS

| SMILES | z-score [1] | z-score [2] | z-score [3] | z-score [4] | z-score [5] | z-score [6] | z-score [7] | z-score [8] | z-score [9] | z-score [10] | z-score [11] | z-score [12] | z-score [13] | composite z-score [14] | z-score [15] | z-score [16] | z-score [17] | z-score [18] | z-score [19] | composite z-score [20] |
| --- | --- | --- | --- | --- | --- | --- | --- | --- | --- | --- | --- | --- | --- | --- | --- | --- | --- | --- | --- | --- |
| Cc1ccc(S[C@]2(C(=O)NCC(F)(F)F)CC(=O)N(Cc3ccccc3)[C@@H]2c2ccc(CO)cc2I)cc1 | 0.208 | -0.649 | -0.425 | -1.84 | -2.08 | -1.75 | -0.68 (inactive) | -0.797 | -1.59 | 0.589 (inactive) | 0.448 | -3.93 (inactive) | -3.15 (inactive) | 0.343 (inactive) | 0.848 (inactive) | -1.55 (inactive) | 0.531 (inactive) | 0.562 (inactive) | -2.27 | 0.0338 |
| COC1OC[C@]2(C)[C@H]3C4=C(CN2C(=O)OC(C)(C)C)[C@H](C)C(CO)C(CO)C4CC[C@@H]13 (stereo not given in full) | 0.657 | 0.281 | 1.3 | 0.728 | -0.944 | 2.82 | 0.0682 (inactive) | 0.287 | -1.08 | -0.634 (inactive) | -1.1 | 1.14 (inactive) | -1.25 (inactive) | -0.0528 (inactive) | 0.523 (inactive) | 1.06 (inactive) | -0.34 (inactive) | 0.154 (inactive) | -0.975 | 0.243 |
| COc1ccc([Si](C)(C)[C@H]2[C@H](CCO)O[C@@]3(C(=O)N(Cc4cccc(N5C(=O)COc6ccccc65)c4)c4ccccc43)[C@@H]2C)cc1 | -0.533 | 0.167 | -4.12 | -2.21 | -3.93 | 0.0559 | 1.93 (inactive) | -1.05 | -1.5 | -2.14 (inactive) | -2.46 | 0.422 (inactive) | -3.44 (inactive) | 0.858 (inactive) | 2.44 (inactive) | 4.14 (inactive) | 2.23 (inactive) | 1.92 (inactive) | -4.91 | -0.132 |
| COc1ccc([Si](C)(C)[C@@H]2[C@@H](CC(=O)N(CCO)Cc3ccccc3)O[C@]3(C(=O)N(Cc4cccc(N5CCOC5=O)c4)c4ccccc43)[C@H]2C)cc1 | -1.23 | 0.836 | -1.64 | -2.66 | -3.51 | -0.0766 | 0.0933 (inactive) | -1.07 | -0.991 | -2.25 (inactive) | -1.89 | 0.0608 (inactive) | -3.23 (inactive) | 0.0205 (inactive) | 1.76 (inactive) | 2.67 (inactive) | 0.577 (inactive) | -0.463 (inactive) | -2.42 | -0.02 |
| COCCCNC(=O)[C@]1(CCS(=O)(=O)c2ccccc2)N=C(c2ccc(OCCCO)cc2)O[C@@H]1c1ccccc1CN=[N+]=[N-] | 1.61 | 0.652 | 1.15 | 0.114 | 0.0901 | 0.542 | 0.482 (inactive) | -0.393 | -1.34 | -0.97 (inactive) | -0.776 | 1.67 (inactive) | -3.5 (inactive) | 0.36 (inactive) | 0.438 (inactive) | 1.62 (inactive) | 0.0971 (inactive) | 0.748 (inactive) | -0.601 | 0.481 |
| NC(N)=NCCCn1cc(CNC(=O)[C@@H](N)Cc2ccccc2)nn1 | -0.531 | -0.637 | -0.948 | -0.0334 | -1.23 | -0.868 | -0.283 (inactive) | 0.714 | 0.225 | -0.414 (inactive) | -0.686 | -0.85 (inactive) | -0.433 (inactive) | -2.75 (inactive) | -0.264 (inactive) | -0.297 (inactive) | 0.19 (inactive) | -0.0439 (inactive) | -0.68 | 0.012 |
| O=C1O[C@H](c2ccccc2)[C@H](c2ccccc2)N2[C@H]1[C@@H](C(=O)NC[C@H](O)c1ccccc1)[C@]1(C(=O)Nc3ccc(C#CCCO)cc31)[C@H]2c1ccc(OCCO)cc1 | 1.12 | 1.25 | 1.49 | -0.156 | 0.868 | -0.274 | -0.0786 (inactive) | -0.165 | -0.389 | -0.0659 (inactive) | -0.468 | 1.62 (inactive) | -0.0793 (inactive) | -1.33 (inactive) | 2.31 (inactive) | 3.46 (inactive) | 0.541 (inactive) | 0.721 (inactive) | -0.821 | 0.283 |
| O=C1C2C=CC(C(O)c3ccc(Br)cc3)N(Nc3ccccc3F)C2C(=O)N1c1ccccc1 (stereo not given) | 1.79 | 0.085 | 0.418 | 1.05 | -0.0004 | -0.629 | -1.56 (inactive) | 0.417 | -1.46 | 0.0502 (inactive) | 0.732 | -2.45 (inactive) | -0.18 (inactive) | 0.356 (inactive) | 0.629 (inactive) | -1.17 (inactive) | 0.774 (inactive) | 2.06 (inactive) | 0.489 | 0.0933 |
| CCOC(=O)C[C@H]1[C@H](OC(=O)c2cc3ccccc3oc2=O)[C@@H](NC(=O)c2ccc(-c3ccccc3)cc2)c2cc(OCCCO)ccc2N1C(=O)c1ccccc1 | 0.182 | 1.82 | 0.404 | 0.172 | -0.841 | 1.27 | -0.445 (inactive) | -0.337 | -0.595 | -1.1 (inactive) | -0.638 | -1.79 (inactive) | -0.005 (inactive) | -2.74 (inactive) | -0.329 (inactive) | -0.272 (inactive) | -0.466 (inactive) | -0.878 (inactive) | -0.24 | 0.164 |
